# Measurements from PubChem BioAssay (NCI).
# This is part of a sample that, as a whole, favours compounds with a hit. Of some 83,000 tested, about 20% had one in any assay.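 Cells were grown in 96-well plates and exposed to the test compound at a single concentration for 48 hours; results are reported as percent growth, with values below 10 considered active.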 Activity calls are given as the source filed them.
# Tested on: UO-31 renal
# Test: NCI-60 one-dose screen, 48 h (100 = growth as untreated, 0 = no growth, -100 = all killed)
# Settings: 10 µM unless noted
row,Compound,growth
1,O=C(Nc1ccc(O)cc1)C(Cl)(Cl)Cl,93.4% (inactive)
2,CCCOC(=O)N[C@H]1CCc2c(Br)c(OC)c(OC)c(OC)c2-c2ccc(SC)c(=O)cc21,20.7% (inactive)
3,CCOC(=O)[C@@H](C)C[C@H](Cc1ccccc1)NC(=O)c1csc([C@@H](C[C@H](C(C)C)N(C)C(=O)[C@@H](NC(=O)[C@H]2CCCCN2C)C(C)(C)CC)OC(C)=O)n1,7.43% (active)
4,CN1CC(CNC(=O)OCc2ccccc2)CC2c3cccc4c3c(cn4C)CC21 (configuration not stated),32.5% (inactive)
5,COc1ccc(NC([Se])=NC23CC4CC(CC(C4)C2)C3)cc1,-27.3% (active)
6,ClCCN(CCCl)c1ccc(/C=N\N=C\c2ccc(N(CCCl)CCCl)cc2)cc1,-16.2% (active)
7,C[C@@]12CC=C3c4nc(Nc5cccc(O)c5)sc4CC[C@]3(C)[C@H]1CC[C@]1(C)C(=O)CC[C@@H]21,22.2% (inactive)
8,O=[N+]([O-])/C=C\c1ccc(Cl)c(Cl)c1,35.4% (inactive)
9,CC(C)OC(=O)[C@H](C)NP(=O)(Oc1ccccc1)C1CCCN(O)C1=O (some centres not stated),86.2% (inactive)
10,COC(=O)CCC1=C(C)c2cc3[n-]c(cc4nc(cc5[n-]c(cc1n2)c(CCC(=O)OC)c5C)C=C4C)cc3C.[Cd+2],71.7% (inactive)
11,C=CCn1cc(C=C2C(=O)N(C)C(=O)N(C)C2=O)c2ccccc21,78.2% (inactive)
12,COC(=O)[C@@H](C)C[C@H](Cc1ccccc1)NC(=O)c1nc([C@@H](C[C@H](C(C)C)N(C)C(=O)[C@@H](NC(=O)[C@H]2C[C@H](O)CCN2C)C(C)C)OC(C)=O)sc1C(C)C,12.5% (inactive)
